15 compounds from PubChem BioAssay AID540356 (Broad Institute, 2011) can be followed below.

The whole screen tested about 2,500 compounds, of which about 360 (14%) were called active. Not all results are given here. Unmarked numbers belong to inactive results.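 Rule for the calls: active = signal-lowering compounds whose fitted half-maximal concentration AC50 is no higher than ten times their top tested concentration; inconclusive = flat curve with 30 to 70% inhibition, or poor fit; inactive = flat within 30%, signal increase, or AC50 above limit.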

The assay can be described thus: HRP/luminol detection interference without ALR, dose response, artefact control for ALR inhibitor project, biochemical, luminescence, no ALR or DTT, cherry-pick (AID 540356).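 For activity change, negative = inhibition: 0% = median of neutral control wells and -100% = median of quercitin 100 µM wells.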 Conditions: HRP/H2O2 luminol luminescence counterscreen; series mostly up to 10 µM; activity change, negative = inhibition: at the top concentration. Background: The purpose of a counterscreen is to sort out artefacts and off-target activity.
Turning to `Cn1c(O)c(/C=N/Nc2ccccc2)c(=O)n(C)c1=O`, the AC50 was 1.32 µM (active).

`CNCCc1ccc(O)c(O)c1`: the “activity change, negative = inhibition” value was -17%.

In the case of `NCCc1ccc(O)c(O)c1`, the AC50 is 6.13 µM (active).

On to `Cc1ccc(/C=C2\C(=O)NC(=O)N(Cc3ccccc3Cl)C2=O)o1`, for which the “activity change, negative = inhibition” value was -6.1%.

For the compound `C/C(CCc1c[nH]c2ccccc12)=N\O`, the “activity change, negative = inhibition” value is -1.34%.

Take `CC1=NN(c2ccccc2)C(=O)C1/C=C1/C(=O)NC(=O)N(c2cc(C)cc(C)c2)C1=O` (stereo not given): the “activity change, negative = inhibition” value was 0.554%.

On to `CCc1ccc(N2C(=O)NC(=O)/C(=C\C=C\c3ccco3)C2=O)cc1`, for which the “activity change, negative = inhibition” value is 2.01%.

`C=CCN1C(=O)NC(=O)/C(=C\c2ccc(-c3ccccc3[N+](=O)[O-])o2)C1=O`: the “activity change, negative = inhibition” value was 1.87%.

With `CCCN1CCc2cccc3c2[C@H]1Cc1ccc(O)c(O)c1-3`, the AC50 was 9.91 µM (active).

`Cc1ccc(/C=C2\C(=O)NC(=O)N(CCc3ccc(F)cc3)C2=O)s1`: the “activity change, negative = inhibition” value was 2.22%.

Take `CN=C(SCc1ccccc1)c1c(O)n(C)c(=O)n(C)c1=O`: the “activity change, negative = inhibition” value was 1.96%.

In the case of `O=C(O)C12C3CCCC1C32c1ccccc1` (stereo not given), the “activity change, negative = inhibition” value was 0.261%.

Turning to `CCNc1ccc(P(=S)(N(C)C)N(C)C)cc1`, the “activity change, negative = inhibition” value is -0.242%.

In the case of `CC(=O)Nc1ccccc1OP1(=O)COc2ccccc2OC1`, the “activity change, negative = inhibition” value was 3.51%.

Take `N/C(=N\[N+](=O)[O-])N/N=C/c1ccc(O)cc1`: the “activity change, negative = inhibition” value was -14.1%.

What is called AC50 is the midpoint of the concentration-response curve, whichever way the signal moves.
